Reference: PubChem BioAssay (NCATS)
Where “and” joins values, the source holds several entries; their conditions need not be identical. Equal entries are not always repeated. Inconclusive results are not listed. The source holds several records for some structures; these can differ, active in one and inactive in another. Calls of active or inactive are those of the source. Calls follow the shape of the dose curve; as a rule, active = well fitted cell-killing curve with a large enough effect; inconclusive = small, poorly fitted or top-dose-only effect, or effect the other way; inactive = no such curve, though single readings can be large or run the other way.

Assay: Viability qHTS for spleen associated tyrosine kinase inhibitor (SYKi) drug resistant MV4-11 cells (AID 1963824); also: nearly all actives have a fitted effect of over 35% in size
Conditions: SYKi-resistant MV4-11 viability, CellTiter-Glo, 72 h; series mostly up to 45 µM; viability, % of control: at the top concentration
Source text: Department of Medicine, Hematology/Oncology
University Hospital Frankfurt, Germany.
Trials have shown promising clinical activity of the selective SYK inhibitor entospletinib in patients with high expressing HOXA9/MEIS1 acute leukemias. As the development of resistance mechanisms is a common problem in the use of targeted drugs, we performed a chemical library screen to identify drug sensitivities in SYK inhibitor resistant AML cells. […] Glucocorticoids are potent immunosuppressants which work in part by inhibiting the transcription of cytokine genes.
Described herein is a viability screen to look for activity in the SYK inhibitor drug resistant cell line against four NCATS compound libraries (MIPE 5.0, NPC, NPACT, and Kinase) totaling 11372 compounds. Active hits were reacquired for confirmation and further secondary assay testing.
SEQUENCE No. (e.g., 1, 2, 3, etc.); […] (e.g., Cells, Incubation, Reagent, etc.); VALUE; DESCRIPTION.
1; Media; 2uL; white, solid-bottom Corning assay plate.
2; Compounds; 23nL; Echo acoustic dispenser.
3; Cell; 5uL; 500 cells per well.
4: Incubation; 72hr; 37 C, 5% CO2, 95% humidity.
5; Reagent; 3uL; CellTiter-Glo reagent (Promega).
6; Incubation; 10min; room temperature.
7; Detection; Luminescence; ViewLux plate reader (PerkinElmer).
NOTES (numbers refer to Sequence numbers above
1. Quantitative high-throughput screening (qHTS) of small molecule compounds was conducted on drug resistant SYKi MV4-11 cell line.
2. Twenty-three nanoliter of small molecule compounds were added to each assay plates using the Echo acoustic dispenser (Beckman Coulter).
3. Cells were seeded into the assay plates at a final density of 500 cells in 5uL of media per well using the Multidrop Combi dispenser.
4. Plates were covered with stainless steel gasketed lids and incubated for 72 hours at standard cell culture conditions.
5. Viability was assessed by adding 3uL of CellTiter-Glo detection reagent (Promega).
6. Plates were covered with gasket lids and incubated for 10 minutes at room temperature.
7. Luminescence was measured on a ViewLux plate reader (PerkinElmer).
Potency is read from the fitted curve at half-maximal effect.

Row | SMILES | viability, % of control | Potency
1 | C[C@]12CCC3=C4CCC(=O)C=C4CC[C@H]3[C@@H]1CC[C@@]2(O)CC#N | 87.3% (inactive) | –
2 | C[C@@H]1COCCN1c1cc(=O)n2c(n1)N(Cc1cncc(Cl)c1)[C@H](C(F)(F)F)CC2 | – | 4.11 µM (active)
3 | CN(C)CCNC(=O)NC[C@H]1CC[C@@H]2[C@H](O1)c1cc(C(F)(F)F)ccc1N[C@H]2c1ccccc1 | – | 0.132 µM (active)
4 | C=C(C(=O)O)[C@@H]1CC=C2CCC[C@H](C)[C@@]2(C)C1 | 72.7% (inactive) | –
5 | C/C=C(\C)C(=O)OCC1OC(OC2OC(CO)C(O)C(O)C2O)C(O)C(O)C1O (stereo not given) | 99.4% [at 17.3 µM] (inactive) | –
6 | c1coc(CNc2ncnc3nc[nH]c23)c1 | – | 18.6 µM (active)
7 | C/C=C1\[C@H](O[C@@H]2O[C@H](CO)[C@@H](O)[C@H](O)[C@H]2O)OC=C(C(=O)OC)[C@H]1CC(=O)OC | 63.8% [at 17.3 µM] (inactive) | –
8 | CCCCCCCOc1cc2c(cc1/C(C)=C/c1ccc(C(=O)O)cc1)C(C)(C)CCS2(=O)=O | – | 11.6 µM (active)
9 | O=C(CC(c1ccccc1)c1ccccc1)N1CCN(C(c2ccccc2)c2ccccc2)CC1 | – | 10.3 µM (active)
10 | COC(=O)[C@@]1(C)CC[C@]2(C(=O)O[C@@H]3O[C@H](CO)[C@@H](O)[C@H](O)[C@H]3O)CC[C@]3(C)C(=CCC4[C@@]5(C)CC[C@H](O[C@@H]6O[C@H](C(=O)O)[C@@H](O)[C@H](O)[C@H]6O)C(C)(C)C5CC[C@]43C)[C@@H]2C1 (stereo not given in full) | 81.9% [at 9.25 µM] (inactive) | –
11 | Cn1cnc2c1c(=O)[nH]c(=O)n2C | – | inactive
12 | CC(C)=CCc1c(O)cc2oc3cc(C)cc(O)c3c2c1C | – | 23.1 µM (active)
13 | COc1ccc(C2=N[C@H](c3ccc(Cl)cc3)[C@H](c3ccc(Cl)cc3)N2C(=O)N2CCNC(=O)C2)c(OC(C)C)c1 | – | 16.6 µM (active)
14 | CC(C)(C)c1ccc(CN2CCN(C(c3ccccc3)c3ccc(Cl)cc3)CC2)cc1 (stereo not given) | – | 23.1 µM (active)
15 | CCCc1ncc(C[n+]2ccccc2C)c(N)n1 | 90.2% (inactive) | –
16 | N[C@@]1(C(=O)O)CS(=O)(=O)[C@H]2[C@H](C(=O)O)[C@H]21 | 81.2% (inactive) | –
17 | Cc1nnc(-c2sc(NC(=O)[C@H](C(C)C)n3c(=O)[nH]c4ccccc4c3=O)nc2C)o1 | 53.2% (inactive) | –
18 | CN1CCN(c2c(F)cc3c(=O)c(C(=O)O)cn4c3c2OCN4C)CC1 | 84% [at 17.3 µM] (inactive) | –
19 | CCC(C(=O)NC(=O)NC(C)=O)c1ccccc1 (stereo not given) | 100% (inactive) | –
20 | O=C(/C=C/c1ccc(O)cc1)N[C@@H](Cc1ccc(O)cc1)C(=O)O | 103% (inactive) | –

Row | SMILES | viability, % of control | Potency
21 | CCOc1ccc(-c2cc(NC(=O)c3c(F)cccc3F)c(C(=O)O)s2)cc1 | 25.1% (inactive) | –
22 | CCCCCCCCCCCCCC[N+](C)(C)Cc1ccccc1 | – | 3.35 µM (active)
23 | NC(=O)c1cnc(NCCc2ccc(O)c(Cl)c2)nc1NCc1ccccc1 | – | 0.0259 µM (active)
24 | O=C(O)c1ccc(S(=O)(=O)N(Cl)Cl)cc1 | 89.1% (inactive) | –
25 | CNC1CN(c2ccc3c(=O)c(C(=O)O)cn(-c4nccs4)c3n2)CC1OC (stereo not given) | – | 0.376 µM (active)
26 | CC(C)(O)c1ccc2c(c1)C(=O)C[C@H]1[C@](C)(C(=O)O)CCC[C@]21C | 85.2% (inactive) | –
27 | CCCCCCCCCCCCCCCCCCO | 115% (inactive) | –
28 | CNC(=O)c1ccccc1Nc1nc(Nc2ccc3c(c2OC)CCC[C@@H](N2CCN(CCO)CC2)C3)ncc1Cl | – | 0.58 µM (active)
29 | CCN(CC)CCCCNc1ncc2cc(-c3c(Cl)cccc3Cl)c(NC(=O)NC(C)(C)C)nc2n1 | – | 0.58 µM (active)
30 | NCCCC[C@H](NC(=O)[C@@H](NC(=O)[C@H](Cc1c[nH]c2ccccc12)NC(=O)[C@H](CCCCN)NC(=O)[C@H](CCCCN)NC(=O)[C@H](Cc1c[nH]c2ccccc12)NC(=O)[C@H](Cc1c[nH]c2ccccc12)NC(=O)[C@H](CCCCN)NC(=O)[C@@H](N)CCCCN)C(c1ccccc1)c1ccccc1)C(N)=O | – | 10.5 µM (active)
31 | O=C(O)CNC(=O)c1nc(Cl)c2ccccc2c1O | 75.6% (inactive) | –
32 | COc1cc(OC)c(/C=C/S(=O)(=O)Cc2ccc(OC)c(NCC(=O)O)c2)c(OC)c1 | – | 51.7 nM (active) and 118 nM (active)
33 | OC1(c2ccc(Cl)cc2)CCNCC1 | 89.4% (inactive) | –
34 | CC(C)C[C@H](NC(=O)[C@@H]1O[C@H]1C(=O)O)C(=O)NCCCCN=C(N)N | 80.6% (inactive) | –
35 | CCC(C)C1NC(=O)C(Cc2ccccc2)NC(=O)C(CCCCCC(=O)C(O)CO)NC(=O)C2CCCCN2C1=O (stereo not given) | – | 1.93 µM (active)
36 | CO[C@H]1O[C@@H]2O[C@]3(C)CC[C@H]4[C@H](C)CC[C@@H]([C@H]1C)[C@@]24OO3 | – | 2.91 µM (active)
37 | Cc1nn(C)c(COc2ccc(N3CCN(S(=O)(=O)N(C)C)CC3)cc2)c1-c1cccc2c(CCCOc3cccc4ccccc34)c(C(=O)O)n(CCN3CCOCC3)c12 | – | 6.61 µM (active) and inactive
38 | CCC(C)C(=O)O[C@H]1[C@@H](O[C@H]2O[C@H](CO)[C@@H](O)[C@H](O)[C@H]2O)O[C@H](CO)[C@@H](O)[C@@H]1O (stereo not given in full) | 74.1% [at 17.3 µM] (inactive) | –
39 | C/C=C/C1OC2=C(C(=O)OC2(C)O)C(O)C1O (stereo not given) | 84.2% (inactive) | –
40 | O=C(NCC(=O)N1CCCC1)Nc1ccc2cnccc2c1 | – | 8.2 µM (active)
